# Source: PubChem (National Center for Advancing Translational Sciences (NCATS))
# Sampled rows, rich in hits. Any-hit rate of the full collection: about 8.1%.
# KB-V1 MDR tox = KB-V1 MDR subline cytotoxicity. KB-V1 MDR cells viability, CellTiter-Glo, 72 h. Potency, µM (doses to about 46.1 µM), most hits filed as cytotoxic. hit rate 3.4% among 400,000. AID 1347076; note: % is set by controls: 0 for no effect and ±100 for the full control effect; nearly all actives have a fitted effect of over 60% in size
#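 Compound-treated KB-V1 multidrug-resistant cells, 72 h, 37 degrees C; viability by CellTiter-Glo. Fitted qHTS curves give the values.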
# SW480 rerep = induces DNA re-replication in SW480 colon adenocarcinoma cells; SW480 DNA re-replication, Hoechst DNA content imaging, 48 h; Potency, µM (top dose mostly 46.1 µM), for the others: top-dose re-replication activation, usual class: activators; hit rate 1.8% among 340,000; note: % of control where 0% means no effect; nearly all actives have a fitted effect of over 55% in size
#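 Image-based read-out: total Hoechst fluorescence of nuclei (405 nm excitation, 500-530 nm emission), with hits raising the fraction of high-intensity nuclei. SW480 colon cells incubated 48 hr with compounds at 37 C.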
# MCF10A rereplic = DNA re-replication induction in MCF 10a cells; MCF 10A DNA re-replication, Hoechst nuclear intensity, 48 h; hit rate 2.9% among 350,000; Potency, µM (doses to about 46.1 µM), without a hit: at the top dose activity, positive = re-replication, hits mostly activators; note: % of control where 0% means no effect; nearly all actives have a fitted effect of over 50% in size
# KB-3-1 tox = kills parental KB-3-1 adenocarcinoma cells. KB-3-1 viability, CellTiter-Glo ATP luminescence, 72 h. Potency, µM (titrated, usually from 46.1 µM), usual class: cytotoxic. hit rate 1.4% among 400,000; note: % is set by controls: 0 for no effect and ±100 for the full control effect; nearly all actives have a fitted effect of over 60% in size
#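 Cytotoxicity in the drug-sensitive parental line KB-3-1 was scored as loss of CellTiter-Glo luminescence following 72 h incubation with compound. Values come from curve fitting of normalized concentration-response data.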
# ELG1 repair inh = ELG1-dependent DNA repair inhibition. Potency, µM (top dose mostly 46.1 µM), without a hit: at the top dose activity change, negative = inhibition, usual class: inhibitors. hit rate 2.3% among 330,000. HEK293T ELG1-luciferase reporter, luminescence, 16 h; DNA damage induced by 5-fluorouridine. AID 504467; note: % is set by controls: 0 for no effect and ±100 for the full control effect; nearly all actives have a fitted effect of over 55% in size
#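 Step one: seed 2,000 cells per well. Step two: pin-transfer compound or DMSO alongside 5-fluorouridine. Step three: incubate 16 hr, 37 °C, 5% CO2. Step four: add ONE-Glo, wait 30 min, read luminescence.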
# * = called active by the depositor; i = inactive; ? = inconclusive; . = not tested or not shown; [ ] = remark or other dose. Calls come from the whole dose curve; as a rule, active = well fitted curve in the direction sought with a large enough effect; inconclusive = small, poorly fitted or top-dose-only effect, or another doubt; inactive = no such curve, though single readings can be large; an effect the other way counts as inactive or inconclusive. Potency is the fitted concentration of half-maximal effect.
SMILES,KB-V1 MDR tox,SW480 rerep,MCF10A rereplic,KB-3-1 tox,ELG1 repair inh
Cc1ccc(NC(=O)N2CCOCC2)cc1NC(=O)N1CCOCC1,i,.,.,i,.
COc1ccccc1/C=C/C1(C(=O)NC2CCCC2)CC(=O)N1c1ccccc1 (stereo not given),3.7µM*,7.3µM*,9.2µM*,3.7µM*,-25%
O=C(Nc1ncc2c(n1)-c1ccccc1CC2)c1ccc(Cl)cc1,9.2µM*,14%,10%,i,-23%
CC(C)(CNC(=O)c1ccc(S(=O)(=O)Nc2cccc(C(F)(F)F)c2)cc1)N1CCOCC1,i,-10%,?,i,-1%
COc1ccc(CCNC(=O)c2ccc(Br)cc2)cc1,i,16%,4%,i,13%
COc1ccc(C(O)c2ncc(-c3ccc4ccccc4c3)[nH]2)cc1 (stereo not given),i,.,.,i,.
CCCn1c(-c2cc(OC)c(OC)c(OC)c2)nc2nc3ccccc3nc21,i,-6%,-1%,i,16µM*
COc1ccc(OC)c(/C=C/C(=O)OCC(=O)N2CCCC2)c1,i,1%,-4%,i,1%
Cc1cccc(C(O)c2cnc(C)n2Cc2ccccc2)c1 (stereo not given),?,.,.,i,.
O=C(NCC1COc2ccccc2O1)c1cccc(S(=O)(=O)N2CCCCC2)c1 (stereo not given),i,3%,3%,?,?
COc1cc(SC)ccc1C(=O)NCCOc1c(C)cc(C)cc1C,21µM*,2%,-2%,?,-14%
COC(=O)[C@@]12C[C@@H](CC(=O)NCc3cccc4ccccc34)C(=O)N(Cc3ccco3)C1=CCC(C)(C)C2,21µM*,.,.,i,.
COc1ccc(CN2CCN(Cc3ccc(Br)cc3)CC2)c(OC)c1OC,i,-11%,?,i,-12%
CC1CCCN(C(=O)C(C)Sc2nc(-c3ccccc3)cc(C(F)(F)F)n2)C1 (stereo not given),?,?,?,i,?
CC(=O)OC[C@@H]1CN(Cc2ccccc2)C[C@H](n2cnc3c(N(C)C(C)C)ncnc32)O1,i,.,.,i,.
CS(=O)(=O)c1ccc2nc(NC(=O)c3ccccc3Cl)sc2c1,i,-80%,0.82µM*,i,16%
CCCCNc1c(-c2ccc(OC)c(SC3CCCCC3)c2)nc2ccc(Cl)cn12,i,11%,21µM*,i,-23%
O=C(CCS(=O)(=O)c1ccc(F)cc1)Nc1nc(-c2ccncc2)cs1,i,?,18µM*,i,5%
Cc1ccc(C2CC(=O)c3cnc(N4CCc5ccccc5C4)nc3C2)cc1 (stereo not given),23µM*,6%,17%,i,14%
COc1ccc(C(=O)C[n+]2cc(-c3ccc(OC)cc3)n3c2CCCC3)cc1,?,?,7%,?,7.3µM*
CCN(Cc1ccccc1)C(=O)c1nc(-c2cccc(F)c2)n2c1CCCCC2,i,.,.,i,.
CCN(CCNC(=O)C1CCN(Cc2nc(-c3cccc(Cl)c3)oc2C)CC1)c1ccccc1,2.6µM*,?,?,?,21µM*
CCCC[C@@H]1Cc2[nH][nH]c(=O)c2[C@H](c2ccc(C(C)C)cc2)O1,i,.,.,i,.
CCOC(=O)N1CCC(NC(=O)c2cc(S(=O)(=O)N(CC)CC)ccc2F)CC1,?,0.73µM*,-13%,i,-11%
CCCNC(=O)C1(C)CCCN(C(=O)/C=C/c2ccccc2)C1 (stereo not given),i,.,.,i,.
SMILES,KB-V1 MDR tox,SW480 rerep,MCF10A rereplic,KB-3-1 tox,ELG1 repair inh
CCOc1ccccc1NC(=O)C1CCN(S(C)(=O)=O)CC1,i,-1%,0%,i,8%
COC(=O)c1ccc(N2CN=C(c3ccc(C)cc3)NC2=S)cc1,i,-1%,26µM*,i,10%
Cc1nn(-c2ccccc2)c(N2CCCC2)c1/C=N/NC(=O)c1cc(-c2ccccn2)nc2ccccc12,?,2%,8%,i,8.2µM*
CCOc1ccc(CCNC(=O)COC(=O)c2[nH]c(C)c(C(C)=O)c2C)cc1OCC,?,.,.,i,.
CC1CCN(c2c(NCc3ccc(C(=O)N(C)C4CCCCC4)cc3)c(=O)c2=O)CC1,i,0%,2%,i,?
Cc1ccc(-c2nn(-c3ccccc3)cc2/C=C(\C#N)C(=O)NCc2ccccc2)cc1,i,1%,4%,i,2%
CN1CCN(c2ccccc2NC(=O)c2ccc(-c3ccc(Cl)cc3Cl)o2)CC1,?,?,?,?,21µM*
N#CCCCSc1ncccc1-c1nc2ccccc2[nH]1,13µM*,-8%,0%,i,?
COc1ccc(S(=O)(=O)Oc2ccccc2C(N)=O)cc1,i,-47%,4%,i,?
O=C(Nc1ccc(F)cc1)Nc1ccc(N2CCCC2)c(S(=O)(=O)Nc2ccccc2Cl)c1,?,?,13%,21µM*,?
Cc1ccc(C(=O)Nc2ccc(S(=O)(=O)N3CCc4ccccc43)cc2)o1,?,6%,1%,i,.
O=C1c2ccccc2C(=O)c2c(NCc3cccnc3)cccc21,8.2µM*,2%,12%,i,-14%
CC1CCN(S(=O)(=O)c2ccc3c(c2)oc(=O)n3CC(=O)N2CCCCC2)CC1,i,.,.,i,.
COc1ccccc1-c1nnc(NC(=O)c2ccc(S(=O)(=O)N(C)Cc3ccccc3)cc2)o1,5.2µM*,21µM*,?,?,?
Cc1nc(N2CCOCC2)c2c(C)c(C(=O)Nc3ccccc3Cl)sc2n1,i,-2%,-10%,i,5%
CCN(CC)CCCN(C(=O)c1ccco1)c1nc(-c2ccc(Cl)cc2)cs1,i,?,17%,i,0%
O=C(Nc1ccc2oc(-c3cccnc3)nc2c1)c1ccccc1F,i,.,.,i,.
CC(C)Cn1c(N)c(C(=O)CSc2ccccc2)c(=O)n(C)c1=O,?,-2%,28%,?,23µM*
Cc1cc(C(=O)CN2C(=O)C(=O)N(Cc3ccccc3)C2=O)c(C)n1Cc1ccccc1,21µM*,-3%,14%,i,16%
CCOc1cc(/C=N/O)ccc1OCC(=O)Nc1cccc(C)c1,13µM*,5%,?,i,-10%
O=C(C1CCN(S(=O)(=O)N2CCC3(CC2)OCCO3)CC1)N1CCN(Cc2ccccc2)CC1,i,5.8µM*,?,i,-8%
COc1ccc(NC(=O)c2oc3ccccc3c2NC(=O)c2cc(OC)c(OC)c(OC)c2)cc1,i,.,.,i,.
COc1ccc(COc2cc(-c3cccc(OC)c3)nc3ccc(NC(=O)c4cccnc4)cc23)cc1,?,?,?,?,2.9µM*
CCOc1ccc(C(=O)c2ccncc2)cc1,i,-2%,-2%,i,2%
COc1ccccc1N1CCN(C(=O)C(NS(=O)(=O)c2cccs2)c2ccccc2)CC1 (stereo not given),4.6µM*,-6%,-4%,i,-27%
